High-throughput results deposited in PubChem BioAssay by National Center for Advancing Translational Sciences (NCATS).
TRb-SRC2 inh: inhibitors of human thyroid hormone receptor beta-SRC2 interaction; Potency, µM (doses to about 106 µM), for the others: top-dose activity change, negative = inhibition, hits mostly inhibitors; AID 1469; P10828; TRbeta-SRC2 peptide binding, fluorescence polarization; receptor liganded with 1 µM T3; 280,000 compounds, 0.065% hits;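 also: plate controls were bound peptide for no effect and peptide without receptor for full effect; nearly all actives have a fitted effect of over 50% in size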
Target sequence (P10828 whole entry, looked up): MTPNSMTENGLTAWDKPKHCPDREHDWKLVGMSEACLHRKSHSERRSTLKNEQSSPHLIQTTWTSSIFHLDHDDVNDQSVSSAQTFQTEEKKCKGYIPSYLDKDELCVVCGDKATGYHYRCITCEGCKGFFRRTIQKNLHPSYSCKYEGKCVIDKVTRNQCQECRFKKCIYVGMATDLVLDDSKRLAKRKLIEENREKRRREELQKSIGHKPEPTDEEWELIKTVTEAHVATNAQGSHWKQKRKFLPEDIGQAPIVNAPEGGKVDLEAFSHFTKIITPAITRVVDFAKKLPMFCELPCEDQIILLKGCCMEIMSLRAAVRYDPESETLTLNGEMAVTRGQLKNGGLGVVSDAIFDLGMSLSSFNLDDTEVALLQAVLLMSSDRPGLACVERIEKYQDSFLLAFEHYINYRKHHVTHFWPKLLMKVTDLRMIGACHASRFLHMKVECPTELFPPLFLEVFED
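Each compound concentration gave % activity, normalized to unbound and bound Texas Red SRC2 controls, from polarization read after 5 hr ambient incubation with T3-loaded human TRb LBD.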
TR SRC2 fluor cs: alters Texas Red total fluorescence, flagging assay interference; TRb/SRC2 Texas Red total fluorescence interference; Potency, µM (doses to about 106 µM), for the others: at the top dose fluorescence change, negative = quenching; 280,000 compounds, 0.29% hits; AID 1479; active = well fitted curve in either direction with a large enough effect; inconclusive = small, poorly fitted or top-dose-only effect
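Human TRβ ligand-binding domain (0.6 uM) and Texas Red SRC2 peptide (20 nM) in Tris buffer with 1 uM T3 and 5% DMSO were incubated with pinned compound for 5 hr at ambient temperature. Total fluorescence was computed as S + 2P (555/632 nm).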
BLM inh: Bloom syndrome helicase (human) inhibition; P54132; recombinant BLM DNA unwinding, fluorescence dequenching; Potency, µM (series often up to 56.1 µM), for the others: at the highest dose activity change, negative = inhibition, actives largely listed as inhibitors; 350,000 compounds, 0.2% hits;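 also: plate controls were vehicle for no effect and no enzyme for full effect; nearly all actives have a fitted effect of over 35% in size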
RECQ1 inh-1: blocks DNA unwinding by human RECQ1; P46063; RECQ1 DNA unwinding, red fluorescence kinetic read; Potency, µM (top dose mostly 57.3 µM), for inactives: at the highest dose activity, negative = inhibition, actives largely listed as inhibitors; 240,000 compounds, 0.54% hits;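 also: plate controls were vehicle for no effect and no enzyme for full effect; nearly all actives have a fitted effect of over 30% in size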
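50 nM RECQ1T1 preincubated 15 min with compound in Tris pH 8.0 buffer with MgCl2, DTT, Tween-20 and 2.5 ug/ml poly(dI-dC); started with 200 nM TAMRA/BHQ-2 forked duplex and 2 mM ATP. Unwinding read as fluorescence (525/598 nm), two reads 2 h apart.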
RECQ1 conf: confirmation of human RECQ1 helicase inhibitors; shares compounds with RECQ1 inh-1; RECQ1 helicase DNA unwinding, fluorescence; Potency, µM (titrated, usually from 229 µM), for inactives: at the top dose activity change, negative = inhibition, actives largely listed as inhibitors; 610 compounds, 28% hits; also: nearly all actives have a fitted effect of over 45% in size
RECQ1 ADP FP: counter-screen for RECQ1 inhibitors: ADP displacement; shares compounds with RECQ1 inh-1; ADP fluorescence polarization displacement counterscreen; Potency, µM (top dose mostly 228 µM), for inactives: at the highest dose activity change, negative = inhibition, most hits filed as inhibitors; 530 compounds, 27% hits; also: nearly all actives have a fitted effect of over 45% in size
RECQ1 inh-2: blocks human RECQ1 DNA unwinding | Potency, µM (doses to about 119 µM), for inactives: at the top dose activity, negative = inhibition, actives largely listed as inhibitors | recombinant RECQ1 DNA unwinding, red fluorescence | 1,100 compounds, 15% hits | shares compounds with RECQ1 inh-1; also: nearly all actives have a fitted effect of over 50% in size
Starred values were filed as active, the others as inactive; i = inactive; ? = inconclusive; . = not tested or not shown; [ ] = dose if it differs, or a comment. Hits are enriched below; roughly 0.64% of the tested compounds scored in any of these assays. Unless noted, calls follow the shape of the dose curve; as a rule, active = well fitted curve in the direction sought with a large enough effect; inconclusive = small, poorly fitted or top-dose-only effect, or another doubt; inactive = no such curve, though single readings can be large; an effect the other way counts as inactive or inconclusive. Unless noted, % is scaled to controls: 0 for no effect and ±100 for the full control effect; potency is read from the fitted curve at half-maximal effect.

SMILES | TRb-SRC2 inh | TR SRC2 fluor cs | BLM inh | RECQ1 inh-1 | RECQ1 inh-2 | others
Cc1cccc(NC(=O)c2ccc3ccccc3n2)c1C | 0% | -1% | -6% | ? | -32%
Nc1cc2nc[nH]c2cc1N | 2% | -19% | ? | 1.8µM* | . | RECQ1 conf=8%[114 µM];RECQ1 ADP FP=?
COC(=O)Nc1ccc(S(=O)(=O)N2CCCCC2C(=O)O)cc1 (centres undefined) | -1% | -3% | -4% | i | . | RECQ1 conf=-4%;RECQ1 ADP FP=8%
COc1ccc(NC(=O)c2csc(Cc3ccc(Cl)cc3)n2)cc1 | 1% | -1% | -10% | ? | -48%
COC(=O)C1CCN(C(c2ccccc2Cl)c2sc3nc(-c4ccco4)nn3c2O)CC1 (centres undefined) | -8% | -1% | 0% | . | .
Cc1cccc(NC(=O)c2c(C)cc(C)nc2SCC(=O)Nc2c(C)cc(C)cc2C)c1 | 0% | -7% | -9% | . | .
Cc1ccccc1Nc1nc(N)c(C(=O)c2ccccc2Cl)s1 | 0% | -1% | -3% | . | .
CCCCC(CC)COP(=O)(O)OCC(CC)CCCC (centres undefined) | 2%[201 µM] | 0%[201 µM] | . | . | .
Cc1cc(C)n(CCc2nc3c4ccccc4nc(N4CCN(c5ccccc5)CC4)n3n2)n1 | -1% | -19% | -5% | . | .
COc1cc(C(C)=O)ccc1COc1ccc(C(=O)OCC(=O)NC2CCS(=O)(=O)C2)cc1OC (centres undefined) | -4% | -1% | 0% | 32µM* | -9%
Cc1c(NC(=O)Cc2ccc(F)cc2)cccc1-c1nc2cccnc2s1 | -2% | -1% | -9% | . | .
CC1CC1C(=O)Nc1nc(-c2cccs2)c(-c2cccs2)s1 (centres undefined) | 5%[53 µM] | -2%[53 µM] | ? | 32µM* | ?
CC1/C=C/C=C/C=C/C=C/C=C/C=C/C=C/C(OC2OC(C)C(O)C(N)C2O)CC2O[C@@](O)(CC(O)CC(O)C(O)CCC(O)CC(O)CC(=O)OC(C)[C@H](C)C1O)CC(O)C2C(=O)O (some centres undefined) | ? | 18% | -5% | 20µM* | . | RECQ1 conf=?;RECQ1 ADP FP=56%
CC1CCCN(S(=O)(=O)c2ccc(NC(=O)c3nc(SC(C)C)ncc3Cl)cc2)C1 (centres undefined) | 0% | -2% | -9% | . | .
CCCOc1ccc(Cc2nn3c(=O)/c(=C/c4ccco4)sc3nc2=O)cc1 | -5% | -11% | -4% | 25µM* | ?
Cc1cc(C(=O)OCC(=O)c2ccc(Cl)c([N+](=O)[O-])c2)c2cccc(C)c2n1 | 3% | -2% | -17% | 18µM* | -13%
CCOCCc1nn2c(=O)cc(COC(=O)c3ccccc3Br)nc2s1 | 7% | -3% | -8% | . | .
N/C(=N\OC(=O)c1ccc(F)cc1)c1ccc(Br)cc1 | 10% | -1% | -1% | 4% | .
COc1ccc(/C=c2\sc3nc(-c4ccccc4OC)nn3c2=O)c(OC)c1 | 3% | -4% | 1% | -5% | .
O=C(c1ccccc1)c1c2c(cc3sc4ccccc4[n+]13)-c1cccc3cccc-2c13 | -14% | 19% | -16% | 14µM* | 32µM*
O=C(COc1cccc(C(F)(F)F)c1)N1CCN(c2ccc(O)cc2)CC1 | -2% | -2% | -1% | -5% | .
O=C(/C=C/c1ccco1)Nc1cccc2cccnc12 | 0% | -4% | -26% | ? | -21%
O=C(CSc1ccc(Cl)cc1)Nc1ccc(-c2nc3ccccc3[nH]2)cc1 | 3% | -3% | -11% | 28µM* | -28%
O=C(CN1CCN(c2ccc(O)cc2)CC1)Nc1cc(S(=O)(=O)N2CCCC2)ccc1Cl | -7% | -1% | -15% | 13µM* | -11% | RECQ1 conf=6%[114 µM];RECQ1 ADP FP=-4%[91.9 µM]
COc1ccc(N2CCN(C(=O)c3ccc4c(=O)n(CCc5ccc(OC)c(OC)c5)c(=O)[nH]c4c3)CC2)cc1 | -3% | ? | -7% | -13% | . | RECQ1 conf=6%;RECQ1 ADP FP=?
SMILES | TRb-SRC2 inh | TR SRC2 fluor cs | BLM inh | RECQ1 inh-1 | RECQ1 inh-2 | others
CCOC(=O)c1ccc2c(c1)N(Cc1cccc(C(F)(F)F)c1)C(=O)c1ccccc1S2(=O)=O | -5% | -2% | -11% | . | .
COc1cccc2c1C(=O)c1c(O)c3c(c(O)c1C2=O)C[C@](O)(C(=O)CO)C[C@@H]3O[C@H]1C[C@H](N)[C@@H](O)[C@H](C)O1 | 3% | 1% | 5% | . | .
COc1ccc(NC(=O)Cn2cnc3ccc(S(=O)(=O)N4CCC(C)CC4)cc3c2=O)cc1Cl | 7% | 0% | -2% | . | .
COc1cccc2c(SCC(=O)N/N=C/c3ccccc3)cc(C)nc12 | 3% | -6% | -2% | -6% | .
CCCCCCCCCCCC(=O)N(C)CC(=O)O | -1%[201 µM] | -1%[201 µM] | . | . | .
CCCCCCCCCCO | 3%[5.17e+03 µM] | 0%[5.17e+03 µM] | . | . | .
C=CCOc1ccccc1/C=c1\sc2nc(=O)c(C)nn2c1=O | -5% | -3% | -8% | ? | ?
Cc1cc2nc(C)c(Cl)c(=O)n2[nH]1 | -2% | -1% | -4% | ? | -3%
CCOC(=O)c1ccccc1NC(=O)Nc1cc2c(cc1N1CCCCC1)n(C)c(=O)n2C | -6% | 0% | -4% | . | .
Cc1cccc(NS(=O)(=O)c2ccc3[nH]c4c(c3c2)CCCCCC4)c1 | 0% | 3% | -15% | . | .
N#CC1=C(SCC(=O)c2cc3ccccc3oc2=O)NC(=O)C(C#N)C12CCCC2 (centres undefined) | 6% | -5% | -16% | ? | -8%
CCCCCCCC[Si](OCC)(OCC)OCC | 8%[201 µM] | 0%[201 µM] | . | . | .
COc1ccc(OC)c(CNC(=O)Cn2nc(C)c3nn(-c4ccc(Cl)cc4)c(C)c3c2=O)c1 | 2% | 0% | -10% | . | .
O=C1C=CC2=C3c4cc(O)c(O)cc4CC3(O)COC2=C1O (centres undefined) | 6% | ? | 16µM* | 1.3µM* | . | RECQ1 conf=11µM*;RECQ1 ADP FP=3.2µM*
O=C(O)c1cccc(N2C(=O)/C(=C/c3ccc(SCc4ccc(Cl)cc4)o3)SC2=S)c1 | 4% | -21% | 113% | 22µM* | . | RECQ1 conf=-87%[114 µM]
C/C(N)=C(/C#N)C(=O)COC(=O)C1Cc2ccccc2CN1S(C)(=O)=O (centres undefined) | 1% | -2% | -15% | ? | ?
COC1=C(Nc2ccc(C)cc2)C(=O)c2ccccc2C1=O | -13% | -3% | -7% | ? | -14%
Cc1ccccc1OCC(=O)Nc1ccccc1C(=O)OCc1cc(=O)n2nc(C3CC3)sc2n1 | -13% | -2% | -8% | . | .
